# High-throughput results: PubChem, several laboratories
# Only some compounds are listed: those with a hit (about 1.6% of all), similar ones and a draw of the others.
# ugtP null kill = compounds lethal to S. aureus RN4220 ugtP deletion mutant; OD600 growth, 16 h; growth inhibition, % (no concentration beside the values); actives 0.54% (n = 330,000); AID 1259309; in the data active = growth inhibition above about 68%;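 also: plate controls were untreated wells for no effect and antibiotic for full effect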
# RN4220 kill = S. aureus RN4220 growth inhibition; inhibition, % (no concentration beside the values); actives 0.33% (n = 330,000); OD600, 16 h; in the data active = inhibition above about 85%;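 also: plate controls were untreated cells for no effect and reference antibiotic for full effect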
# CCHFV vOTU inh = blocks the CCHF virus ovarian tumor domain protease; CCHFV vOTU protease, Pep-AMC fluorescence; inhibition, % at 11.5 µM; actives 0.55% (n = 370,000); AID 651958; in the data active = inhibition above about 30%; also: 0% = vehicle wells with enzyme and 100% = no enzyme wells
# BJeLR lethal = kills HRASV12-expressing BJeLR cells. BJeLR (HRASV12) viability, CellTiter-Glo ATP luminescence, 48 h. inhibition, % (concentration not given with the values). actives 0.17% (n = 300,000). AID 1554; in the data active = inhibition above about 50%
# Mtb hypoxia inh = Mtb hypoxia fluorescent reporter inhibition; AID 1159583; actives 0.1% (n = 300,000); fluorescence inhibition, % (test concentration not listed); M. tuberculosis hypoxia-regulated fluorescent reporter, fluorescence; in the data active = fluorescence inhibition mostly above about 23%, no sharp cut-off; inactive = mostly below about 17%
# RecA intein inh = Mtb RecA intein splicing inhibition; actives 0.75% (n = 290,000); inhibition, % (test concentration not listed); cell-free RecA intein splicing, fluorescence; in the data active = inhibition above about 30%;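 also: 0% = vehicle wells and 100% = reference inhibitor control wells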
# Target sequence (P9WHJ3 whole entry, looked up): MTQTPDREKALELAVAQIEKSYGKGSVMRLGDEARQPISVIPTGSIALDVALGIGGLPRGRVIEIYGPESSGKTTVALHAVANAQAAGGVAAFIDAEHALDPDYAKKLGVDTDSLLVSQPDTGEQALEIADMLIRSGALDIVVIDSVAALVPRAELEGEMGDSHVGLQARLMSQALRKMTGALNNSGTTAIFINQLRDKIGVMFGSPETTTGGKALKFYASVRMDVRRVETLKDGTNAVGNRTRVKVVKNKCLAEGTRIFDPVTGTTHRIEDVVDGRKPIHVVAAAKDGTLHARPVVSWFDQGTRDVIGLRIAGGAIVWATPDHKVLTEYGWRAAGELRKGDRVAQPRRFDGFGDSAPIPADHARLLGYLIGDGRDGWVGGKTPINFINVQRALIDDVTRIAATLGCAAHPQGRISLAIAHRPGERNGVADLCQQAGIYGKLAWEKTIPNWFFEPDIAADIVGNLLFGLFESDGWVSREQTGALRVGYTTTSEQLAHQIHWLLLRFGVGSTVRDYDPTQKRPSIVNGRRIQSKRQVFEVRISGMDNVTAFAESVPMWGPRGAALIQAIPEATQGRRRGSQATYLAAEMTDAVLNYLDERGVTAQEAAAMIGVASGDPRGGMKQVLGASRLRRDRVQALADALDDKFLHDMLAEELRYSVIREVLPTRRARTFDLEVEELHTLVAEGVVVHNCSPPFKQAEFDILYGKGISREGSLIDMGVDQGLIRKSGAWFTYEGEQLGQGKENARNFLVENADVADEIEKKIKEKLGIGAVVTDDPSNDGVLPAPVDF
# * = called active by the depositor; nt = no result given.
SMILES,ugtP null kill,RN4220 kill,CCHFV vOTU inh,BJeLR lethal,Mtb hypoxia inh,RecA intein inh
CCCC(CNC(CNC)C(C)CC)NCC1CCC(C(C)(C)C)CC1 (configuration not stated),-3,-1,nt,nt,23,nt
O=c1[nH]c(=O)n([C@H]2C[C@H](O)[C@@H](CO)O2)cc1F,nt,nt,6,93*,nt,-2
COC(=O)C1=C(c2ccc(F)cc2F)CC2CCC1N2C(=O)NCCNC(C)=O (configuration not stated),1,1,nt,nt,6,nt
Cc1ccc(NC2=Nc3ccccc3N3C2=Nc2c(c(C)nn2-c2ccccc2)C3c2ccc(O)c(O)c2)cc1 (configuration not stated),98*,69,18,nt,-9,nt
C(=NNc1nc(N2CCCCC2)nc(N2CCCCC2)n1)c1c[nH]c2ccccc12,-2,-3,nt,nt,3,nt
CC(C)C1Nc2c(O)cc(Cl)c([N+](=O)[O-])c2C2C=CCC21 (configuration not stated),93*,87*,18,10,21,20
COC(=O)C1=C(c2ccc(S(C)(=O)=O)cc2)CC2CCC1N2C(=O)NCc1ccc(C(F)(F)F)cc1 (configuration not stated),-10,1,nt,nt,6,nt
COC(=O)C(NC(=O)c1ccccc1)C(C)O (configuration not stated),2,8,nt,nt,17,nt
C[n+]1cn(CC(O)COCc2ccccc2)c2ccccc21 (configuration not stated),-2,4,-11,-6,1,1
COc1ccccc1NS(=O)(=O)c1cccc(C(=O)NN=Cc2ccc([N+](=O)[O-])o2)c1,99*,98*,nt,nt,0,nt
COc1nc(SC)nc(Cl)c1Cc1ccc(OC(C)C)cc1,92*,-7,11,2,6,3
CCOC(=O)Cc1c(C)c2c(C)[nH]nc2oc1=O,-5,-3,9,1,5,39*
CCCCN1C(=N)N([C@@H](C)CN2CCC[C@H]2CN2C(N)=NC[C@@H]2Cc2ccccc2)C[C@H]1[C@H](C)CC,nt,nt,12,nt,nt,nt
Cc1cccc(NC2=CC(=NS(=O)(=O)c3cccs3)c3ccccc3C2=O)c1,7,8,nt,nt,2,nt
Nc1ccc2oc(-c3ccccc3Cl)cc(=O)c2c1O,94*,14,17,-18,5,-1
O=[N+]([O-])c1cccnc1N1CCC(c2cc(-c3cccc(C(F)(F)F)c3)n[nH]2)CC1,90*,8,21,5,8,7
NC(=O)NN=Cc1cn(CC(=O)Nc2ccc(F)cc2)c2ccccc12,5,7,nt,nt,70*,nt
CCCCCn1c(=O)c(C(=O)Nc2ncccc2C)c(O)c2ccccc21,101*,53,-2,-9,nt,-2
CCOc1cc(/C=C2/C(=N)N3C(=NC2=O)SN=C3S(=O)(=O)C(C)C)ccc1OC(=O)c1ccco1,-1,1,20,-7,-3,32*
Nc1ccc2nc(N3CCOCC3)sc2c1,0,3,19,1,3,80*
COc1cc(-c2cc(C(=O)Nc3ccncc3)c3ccccc3n2)cc(OC)c1OC,1,3,1,nt,22*,nt
C/C(=C\c1ccc(N)cc1)c1nc2ccccc2[nH]1,3,5,6,4,8,-1
COc1cccc(-c2cc(C(F)(F)F)nc(N3CCC(C)CC3)n2)c1,94*,-2,-10,-6,-2,14
C=CCn1cc(C=NNC(=O)c2cc3c(ccc4ccccc43)o2)c2ccccc21,-25,-18,nt,nt,9,nt
Cc1ccc(NC=C(C#N)c2ccsc2)cc1,1,4,nt,nt,8,nt
SMILES,ugtP null kill,RN4220 kill,CCHFV vOTU inh,BJeLR lethal,Mtb hypoxia inh,RecA intein inh
CC(=O)C(=Nc1ccc(Cl)cc1Cl)NNc1cccc(Cl)c1,nt,nt,10,4,nt,34*
COc1cc(C2CC=C(C(=O)O)C(c3ccccc3)N2S(=O)(=O)c2ccc(C)cc2)cc(OC)c1OC (configuration not stated),9,3,nt,nt,10,nt
FC(F)C(F)(F)c1cc(-c2ccc(Cl)cc2)n[nH]1,-21,-11,-3,6,6,nt
CCOC(=O)c1cn(C2CC2)c2c(F)c(F)c(F)cc2c1=O,10,5,8,-3,12,-1
CC1CN(C(C)CO)C(=O)c2cc(NC(=O)CCC(F)(F)F)ccc2OC1CN(C)C(=O)NC1CCCCC1 (configuration not stated),-8,2,nt,nt,12,nt
Cc1cc(C)cc(NS(=O)(=O)c2ccc(-c3cnc(C4CC4)o3)cc2)c1,-4,8,17,58*,7,2
Cc1cccc(Nc2nc(-c3sc(C)nc3C)cs2)c1,90*,-7,6,-3,5,-3
COc1cccc(-c2sc3ccccc3c2-c2ccc(OCCN3CCCC3)cc2)c1,nt,nt,1,nt,nt,nt
COc1ccc(C=NNC(=O)c2ccn[nH]2)cc1COc1ccc(Cl)cc1,-9,2,nt,nt,9,nt
NC(=S)c1cn(C2OC(CO)C(O)C2O)c2ncnc(N)c12 (configuration not stated),-8,4,-2,62*,nt,0
CC(C)(C)c1cc(C(=O)NN=Cc2ccc([N+](=O)[O-])s2)n[nH]1,101*,101*,nt,nt,9,nt
Fc1ccc(CN2CCC3C=CCc4cccc(c43)C2)cc1 (configuration not stated),3,4,nt,nt,0,nt
CCN1C(=O)CSC1=NC1C2CC3CC(C2)CC1C3 (configuration not stated),91*,8,13,-2,nt,5
O=C1NC2(CCN(Cc3ccccc3)CC2)Oc2ccccc21,10,7,1,-1,-1,-1
Oc1c(Cl)cc(CN2CCOCC2)c2cccnc12,10,1,5,nt,13,nt
Cn1c2c(c(=O)n(C)c1=O)[C@@]1(C(=O)Nc3ccccc31)C(C#N)=C(N)O2,29,87*,22,4,5,34*
COc1ccc(C(=O)NC(=S)Nc2ccc(N3CCN(C(C)=O)CC3)cc2)cc1[N+](=O)[O-],99*,4,4,3,14,-2
CN(C(=O)c1cccc(Nc2ccc(-c3ccc4c(c3)OCCO4)nn2)c1)C1CCCCC1,99*,88*,5,nt,11,nt
CC(=O)N(C)c1ccc(N=Nc2c(C)[nH]n(C(N)=S)c2=O)cc1,12,4,12,2,16,3
CCOC1OC(C(=O)N2CCOCC2)=CC(c2coc3ccccc3c2=O)C1CCCO (configuration not stated),-2,0,nt,nt,0,nt
CC1(c2ccccc2)CC(C)(C)N(C(=O)C2CCCO2)c2ccccc21 (configuration not stated),12,14,35*,-7,14,15
